This passage reports AC50 results from paper PMC6792352, “Limited Chemical Structural Diversity Found to Modulate Thyroid Hormone Receptor in the Tox21 Chemical Library” (Environmental Health Perspectives, 2019).

Each structure is given as a SMILES string. Counter-ions that a name gives are not always drawn.

The first experiment relates to thyroid hormone receptor (endogenous TRα and TRβ). On the set-up: species or system GH3-TRE-Luc (rat pituitary); GH3-TRE-Luc luciferase reporter, antagonist mode against 1 nM T3, loss of signal, qHTS. The conditions noted are these: antagonist mode, 1 nM T3, no GH3 cytotoxicity hit, 24 h, read-out: Average AC50 (uM) GH3-TRE-Antag.
A word on the AC50: it is the midpoint of the concentration-response curve, whichever way the signal moves. Take `Oc1cc(Cl)c(Cl)cc1Cl` [2,4,5-Trichlorophenol sodium salt]: the AC50 was 77.4 µM. The same measure, in the same setting: for `COc1ccc(N)cc1` [4-Methoxyaniline] the value was 89.4 µM. As for `Oc1cc(Cl)c(Cl)cc1Cl` [2,4,5-Trichlorophenol], the AC50 was greater than 50 µM.

Still in this experiment, the particulars now being: antagonist mode, 1 nM T3, no GH3 cytotoxicity hit, read-out: Average AC50 (uM) GH3-TRE-Antag.
Consider `Oc1ccc(Cl)c(Cl)c1Cl` [2,3,4-Trichlorophenol], for which the AC50 worked out at 87.3 µM. On the same count and under the same terms, for `COC(=O)c1c(C(F)F)nc(C(F)(F)F)c(C2=NCCS2)c1CC(C)C` [Thiazopyr] the value was greater than 90 µM; for `CCOc1ccc2c3c1O[C@H]1[C@@H](O)C=C[C@H]4[C@@H](C2)N(C)CC[C@@]341` [Ethylmorphine], 44.9 µM. The same measure, in the same setting: the result for `CCCSP(=O)(OCC)Oc1ccc(Br)cc1Cl` (stereo not drawn) [Profenofos] reads greater than 50 µM; that for `C[C@]12CCC(=O)C=C1CC[C@@H]1[C@@H]2CC[C@@]2(C)[C@H]1CC[C@]2(C)O` [17-Methyltestosterone], 46 µM. As to `Oc1c(Br)cc(Br)cc1Br` [2,4,6-Tribromophenol], the AC50 is greater than 50 µM.

`CC(C)CC(N(C)C)C1(c2ccc(Cl)cc2)CCC1` (stereo not drawn) [Sibutramine hydrochloride]: the AC50 was found to be 29.8 µM. For `CC(C)(N)Cc1ccc(Cl)cc1` [Chlorphentermine hydrochloride], the AC50 came out at 39.2 µM.

For the compound `O=c1c2ccccc2c(=O)c2c1cc(Cl)c1[nH]c3c([nH]c12)c(Cl)cc1c(=O)c2ccccc2c(=O)c13` [D&C Blue No. 9], the AC50 was 57.8 µM. The same measure, in the same setting: for `O=C(Nc1ccccc1)Nc1cnns1` [Thidiazuron] the value was 76.7 µM; for `OC(c1ccccc1)(c1ccccc1)C1CCNCC1` [Azacyclonol], 10.4 µM. Still for that read-out and setting: for `CCCCC(CC)COP(=O)(Oc1ccccc1)Oc1ccccc1` (stereo not drawn) [2-Ethylhexyl diphenyl phosphate] the value was 48.3 µM.
